PubChem BioAssay (Tox21)
Inconclusive results are not listed. The source made the active and inactive calls. Unless noted, the call rests on the fitted dose curve.

Experiments:
[1] = Nuclear factor erythroid 2-related factor 2/antioxidant responsive element (Nrf2/ARE) small molecule agonists: luciferase reporter gene qHTS assay in human keratinocytes (AID 1919969); further: nearly all actives have a fitted effect of over 35% in size
[2] = biological target: Gonadotropin-releasing hormone receptor (Homo sapiens) (UniProt P30968); assay: Human gonadotropin-releasing hormone receptor (GnRHR) small molecule agonists, calcium flux assay in GnRHR-HEK293 cells (AID 1920063); further: nearly all actives have a fitted effect of over 35% in size
Sequence of Gonadotropin-releasing hormone receptor (Homo sapiens) (P30968 whole entry, looked up): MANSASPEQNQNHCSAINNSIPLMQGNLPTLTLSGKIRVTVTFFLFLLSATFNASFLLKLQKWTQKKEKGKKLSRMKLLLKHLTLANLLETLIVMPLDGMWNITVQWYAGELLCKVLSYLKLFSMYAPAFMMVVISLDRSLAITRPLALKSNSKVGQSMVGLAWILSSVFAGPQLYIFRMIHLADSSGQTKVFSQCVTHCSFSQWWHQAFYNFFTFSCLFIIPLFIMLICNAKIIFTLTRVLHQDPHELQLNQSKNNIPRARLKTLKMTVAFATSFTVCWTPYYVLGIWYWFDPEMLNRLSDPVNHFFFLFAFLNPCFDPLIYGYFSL
Summary of the method: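 Fluorescence kinetics (480 nm excitation, 540 nm emission; 3 min, 1 s steps) report calcium mobilisation in human GnRHR-HEK293 cells in agonist mode. Dye incubation: 1 h, 37 C.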

[3] = biological target: KiSS-1 receptor (Homo sapiens) (UniProt Q969F8); assay: Human kisspeptin (KISS1R) small molecule agonists, calcium flux assay in KISS1R-HEK293 cells (AID 1920064; active means well fitted activation curve with a large enough effect in the repeat runs)
Sequence of KiSS-1 receptor (Homo sapiens) (Q969F8 whole entry, looked up): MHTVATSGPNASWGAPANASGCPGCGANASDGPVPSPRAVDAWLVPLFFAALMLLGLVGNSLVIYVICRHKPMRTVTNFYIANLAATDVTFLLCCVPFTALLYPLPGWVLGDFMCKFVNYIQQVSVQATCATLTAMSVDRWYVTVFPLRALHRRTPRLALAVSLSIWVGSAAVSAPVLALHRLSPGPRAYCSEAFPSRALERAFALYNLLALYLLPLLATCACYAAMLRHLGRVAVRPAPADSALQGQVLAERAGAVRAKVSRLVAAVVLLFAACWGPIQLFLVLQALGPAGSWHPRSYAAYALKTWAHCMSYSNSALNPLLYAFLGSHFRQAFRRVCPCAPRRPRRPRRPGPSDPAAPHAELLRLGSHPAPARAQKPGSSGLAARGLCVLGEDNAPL
Summary of the method: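 Measures KISS1R agonism through calcium-sensitive dye fluorescence in stably transfected HEK293 cells, read for 3 min after pin-tool compound delivery; 15-point titrations in triplicate.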

[4] = G protein-coupled receptor (GPCR) small molecule agonists, calcium flux assay: HEK293 wild type cell line counter screen (AID 1920065)
Summary of the method: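 Readout: fluorescence at 480 nm excitation/540 nm emission, sampled at 1 s intervals for 3 min. Cells had been cultured 18 h, then dye-loaded 1 h at 37 C before compound or ATP addition.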

[5] = p53 small molecule agonists, cell-based qHTS assay with human liver microsomes (AID 1963577)
Summary of the method: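 p53RE-bla cells, 4,000/well, compound added after 5 h, with human liver microsomes 0.5 mg/mL and NADPH 0.5 mg/mL final; 16 h at 37 C, then LiveBLAzer 2 h RT, fluorescence.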

[6] = p53 small molecule agonists, cell-based qHTS assay with rat liver microsomes (AID 1963578)
Summary of the method: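 p53RE-bla cells, 4,000/well, pre-incubated 5 h, then given compounds plus rat liver microsomes (0.5 mg/mL final) and NADPH (0.5 mg/mL final). Incubation 16 h at 37 C; beta-lactamase reporter read by LiveBLAzer fluorescence after 2 h at room temperature.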

[7] = p53 small molecule agonists, cell-based qHTS assay with human liver microsomes: qHTS cell viability counter screen (AID 1963579); further: nearly all actives have a fitted effect of over 45% in size
Summary of the method: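 p53RE-bla cells, 4,000/well, dosed 5 hours after plating, with human liver microsomes (0.5 mg/mL final) plus NADPH (0.5 mg/mL final), 16 hours at 37 C. Viability read as CellTiter-Glo luminescence after 30 min at room temperature.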

[8] = p53 small molecule agonists, cell-based qHTS assay with rat liver microsomes: qHTS cell viability counter screen (AID 1963580); further: nearly all actives have a fitted effect of over 45% in size
Summary of the method: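 HCT-116 p53RE-bla, 4,000 cells/well, 5 h pre-incubation; cpd + rat liver microsomes 0.5 mg/mL + NADPH 0.5 mg/mL (final); 16 h, 37 C; CellTiter-Glo, 30 min RT; luminescence.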

[9] = p53 small molecule agonists, cell-based qHTS assay: qHTS cell viability counter screen (AID 1963581); further: nearly all actives have a fitted effect of over 45% in size
Summary of the method: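 In the same plates used for the p53 bla reporter, HCT-116 cells given compounds for 16 h at 37 C received CellTiter-Glo; luminescence was recorded 30 min later at room temperature.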

[10] = p53 small molecule agonists, cell-based qHTS assay (AID 1963582; active means well fitted activation curve with a large enough effect in the signal ratio in the repeat runs, not every such curve was filed as active; the % refers to the signal ratio)
Summary of the method: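 Compounds are pin-transferred in DMSO onto p53RE-bla cells and incubated 16 h at 37 C. The B/G FRET beta-lactamase substrate is then applied for 2 h at RT and fluorescence recorded.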

[11] = biological target: 5-hydroxytryptamine receptor 2A (Homo sapiens) (UniProt P28223); assay: 5-hydroxytryptamine receptor 2A (HTR2A) small molecule antagonists, cell-based qHTS assay (AID 1963586); further: nearly all actives have a fitted effect of over 45% in size
Sequence of 5-hydroxytryptamine receptor 2A (Homo sapiens) (P28223 whole entry, looked up): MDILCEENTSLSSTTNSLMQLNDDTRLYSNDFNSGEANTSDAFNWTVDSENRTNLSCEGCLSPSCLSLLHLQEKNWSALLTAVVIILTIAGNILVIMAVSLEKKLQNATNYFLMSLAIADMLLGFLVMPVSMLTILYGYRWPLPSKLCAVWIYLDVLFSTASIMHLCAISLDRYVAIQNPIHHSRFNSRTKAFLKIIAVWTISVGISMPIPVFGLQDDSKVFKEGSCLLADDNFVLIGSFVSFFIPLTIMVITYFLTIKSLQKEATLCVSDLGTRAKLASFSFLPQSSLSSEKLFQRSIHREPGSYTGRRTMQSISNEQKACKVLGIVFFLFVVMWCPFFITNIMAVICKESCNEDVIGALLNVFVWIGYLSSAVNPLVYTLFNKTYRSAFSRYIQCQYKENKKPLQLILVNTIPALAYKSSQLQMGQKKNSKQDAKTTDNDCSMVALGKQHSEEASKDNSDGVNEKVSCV
Summary of the method: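 Antagonist-mode intracellular calcium assay: DOI (4 nM) added after 5 min compound pre-incubation at room temperature to dye-loaded HTR2A-CHO cells. Fluorescence followed for 3 min, sampled every second.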

[12] = biological target: 5-hydroxytryptamine receptor 2A (Homo sapiens) (UniProt P28223); assay: 5-hydroxytryptamine receptor 2A (HTR2A) small molecule agonists, cell-based qHTS assay (AID 1963587); further: nearly all actives have a fitted effect of over 30% in size
Summary of the method: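 Kinetic calcium-flux fluorescence (2 min, 1 sec intervals) after compound addition in agonist mode. HTR2A-CHO cells were cultured 18 h, then dye-loaded 1 h at 37 C.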

[13] = biological target: Muscarinic acetylcholine receptor M1 (Homo sapiens) (UniProt P11229); assay: Cholinergic receptor muscarinic 1 (CHRM1) small molecule antagonists, cell-based qHTS assay (AID 1963588); further: nearly all actives have a fitted effect of over 40% in size
Sequence of Muscarinic acetylcholine receptor M1 (Homo sapiens) (P11229 whole entry, looked up): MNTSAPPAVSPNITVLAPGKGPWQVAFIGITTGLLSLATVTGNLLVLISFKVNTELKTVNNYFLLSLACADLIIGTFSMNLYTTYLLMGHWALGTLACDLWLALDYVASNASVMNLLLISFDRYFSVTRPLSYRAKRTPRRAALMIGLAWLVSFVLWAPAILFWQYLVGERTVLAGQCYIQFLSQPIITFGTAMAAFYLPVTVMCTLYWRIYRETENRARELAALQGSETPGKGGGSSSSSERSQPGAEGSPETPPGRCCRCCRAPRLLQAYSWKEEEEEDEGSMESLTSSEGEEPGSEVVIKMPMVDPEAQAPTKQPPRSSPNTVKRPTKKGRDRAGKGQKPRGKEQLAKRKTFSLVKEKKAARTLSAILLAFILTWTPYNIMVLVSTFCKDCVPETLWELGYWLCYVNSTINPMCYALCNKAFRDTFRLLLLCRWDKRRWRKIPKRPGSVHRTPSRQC
Summary of the method: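 CHRM1-CHO calcium-flux assay, antagonist mode. Cells were seeded 18 h, dye-loaded 1 h at 37 C and given compound for 5 min at RT, then acetylcholine was added at 50nM. FDSS fluorescence was read 3 min; 15 concentrations, three runs.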

[14] = biological target: Muscarinic acetylcholine receptor M1 (Homo sapiens) (UniProt P11229); assay: Cholinergic receptor muscarinic 1 (CHRM1) small molecule agonists, cell-based qHTS assay (AID 1963589); further: nearly all actives have a fitted effect of over 35% in size
Summary of the method: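 Each compound was tested at 15 concentrations across three independent runs on dye-loaded CHO cells stably expressing human CHRM1, reading intracellular calcium fluorescence kinetically at 1 sec intervals.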

[15] = cAMP Responsive Elements (CRE) small molecule agonists, cell-based qHTS assay (AID 1963590)
Summary of the method: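 Cell line: CRE-bla HEK 293T; medium DMEM/10% dialyzed FBS/0.1 mM NEAA/1 mM pyruvate/25 mM HEPES; 3 h compound exposure; beta-lactamase FRET readout after 2 h substrate loading at RT.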

[16] = cAMP Responsive Elements (CRE) small molecule antagonists, cell-based qHTS assay (AID 1963591; active means well fitted inhibition curve with a large enough effect in the signal ratio in the repeat runs, not every such curve was filed as active; the % refers to the signal ratio)
Summary of the method: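 Inhibition of NKH477-driven (0.25 uM final) CRE-beta-lactamase signal in HEK293T cells, 3 h compound exposure at 37 °C, detected by FRET substrate fluorescence.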

[17] = biological target: Beta-2 adrenergic receptor (Homo sapiens) (UniProt P07550); assay: Adrenergic beta2 receptor (ADRB2) small molecule antagonists, cell-based qHTS assay (AID 1963592); further: series mostly up to about 92 µM; nearly all actives have a fitted effect of over 50% in size
Sequence of Beta-2 adrenergic receptor (Homo sapiens) (P07550 whole entry, looked up): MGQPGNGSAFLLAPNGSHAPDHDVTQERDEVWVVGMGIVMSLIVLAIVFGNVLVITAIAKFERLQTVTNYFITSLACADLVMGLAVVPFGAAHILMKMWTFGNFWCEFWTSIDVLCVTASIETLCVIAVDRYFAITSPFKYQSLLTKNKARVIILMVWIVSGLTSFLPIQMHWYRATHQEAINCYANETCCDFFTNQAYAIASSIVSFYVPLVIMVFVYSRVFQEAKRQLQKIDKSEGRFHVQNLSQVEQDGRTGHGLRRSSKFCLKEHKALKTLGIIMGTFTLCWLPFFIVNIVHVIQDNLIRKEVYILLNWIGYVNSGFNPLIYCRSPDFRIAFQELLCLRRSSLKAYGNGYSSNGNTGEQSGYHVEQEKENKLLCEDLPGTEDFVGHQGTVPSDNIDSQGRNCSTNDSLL
Summary of the method: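 Cells (CHO, stable ADRB2 overexpression) incubated 18-20hr at 37C; compounds added from DMSO; agonist mix (1nM isoproterenol, 100uM IBMX, 25uM Ro-20-1724) added; 0.5hr RT; d2-cAMP and anti-cAMP-cryptate added; 1hr RT; 665/615 nm read.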

[18] = biological target: D(2) dopamine receptor (Homo sapiens) (UniProt P14416); assay: Dopamine D2 receptor (DRD2) small molecule agonists, cell-based qHTS assay (AID 1963594); further: nearly all actives have a fitted effect of over 35% in size
Sequence of D(2) dopamine receptor (Homo sapiens) (P14416 whole entry, looked up): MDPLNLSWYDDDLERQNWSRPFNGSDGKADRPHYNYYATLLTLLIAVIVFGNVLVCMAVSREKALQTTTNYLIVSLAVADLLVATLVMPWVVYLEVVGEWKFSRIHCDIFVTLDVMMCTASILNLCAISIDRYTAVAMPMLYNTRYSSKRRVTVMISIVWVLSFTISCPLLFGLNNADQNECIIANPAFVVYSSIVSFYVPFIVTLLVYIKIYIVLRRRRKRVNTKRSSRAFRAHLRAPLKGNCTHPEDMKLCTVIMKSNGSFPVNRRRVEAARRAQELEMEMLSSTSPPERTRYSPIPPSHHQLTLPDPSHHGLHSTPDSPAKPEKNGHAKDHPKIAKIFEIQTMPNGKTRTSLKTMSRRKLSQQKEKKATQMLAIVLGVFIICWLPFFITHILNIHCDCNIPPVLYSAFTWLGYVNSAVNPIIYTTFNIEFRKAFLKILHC
Summary of the method: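 cAMP accumulation in DRD2-HEK293 cells measured by HTRF after 1 h detection; compounds added 10 min before NKH477 (200nM […]) forskolin-analogue stimulation, 30 min at room temperature, with Ro20-1724 present at 0.1 mM final.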

[19] = biological target: D(2) dopamine receptor (Homo sapiens) (UniProt P14416); assay: Dopamine D2 receptor (DRD2) small molecule antagonists, cell-based qHTS assay (AID 1963595; active means well fitted inhibition curve with a large enough effect in the signal ratio in the repeat runs, with a control signal flat; the % refers to the signal ratio)
Summary of the method: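 Human DRD2 antagonist qHTS measuring cAMP by HTRF. The cells are exposed to compound for 10 min, then to NKH477 (200 nM) and quinpirole (12 nM) for 30 min at RT, with Ro20-1724 (0.1 mM) present throughout.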

[20] = biological target: Beta-2 adrenergic receptor (Homo sapiens) (UniProt P07550); assay: Adrenergic beta2 receptor (ADRB2) small molecule agonists, cell-based qHTS assay (AID 1963593);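 further: CHO cells stably overexpressing human ADRB2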
Summary of the method: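 CHO cells stably over-expressing ADRB2 were plated overnight at 37C, then dosed with compounds plus a stimulation mix containing 100uM IBMX and 25uM Ro-20-1724 for 0.5hr at room temperature. cAMP was measured by HTRF competition, 1hr.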

Measured: Potency

O=[N+]([O-])c1c(Cl)cc(Cl)cc1Cl
inactive: [1] | [2] | [3] | [4] | [5] | [6] | [7] | [8] | [9] | [10] | [11] | [12] | [13] | [14] | [15] | [16] | [17] | [18] | [19]

CC(C)CCOC(=O)CC(C)C
inactive: [1] | [2] | [3] | [4] | [5] | [6] | [7] | [8] | [9] | [11] | [12] | [14] | [15] | [16] | [17] | [20] | [18]

CC(N)C(=O)OC(C)(C)Cc1ccc(Cl)cc1 (stereo not given)
inactive: [1] | [2] | [3] | [4] | [5] | [6] | [7] | [8] | [9] | [10] | [14] | [15] | [16] | [17] | [19]

CCOC(=O)[C@H](CCc1ccccc1)N[C@@H](C)C(=O)N1CCC[C@H]1C(=O)O
inactive: [1] | [2] | [3] | [4] | [5] | [6] | [7] | [8] | [9] | [10] | [15] | [17] | [18] | [19]
